Results filed as inconclusive are left out. Values without a mark were called inactive. The source made the active and inactive calls. The call rests on the fitted dose curve; in most records, active means well fitted cell-killing curve with a large enough effect in the repeat runs; inconclusive means weak or mixed curves, or effect the other way; inactive means flat fitted curve, though single readings scatter.
On the % scale 0 is the no-effect control and ±100 the full control effect; potency means the concentration at half of the fitted maximal effect.

A short description of the assay: qHTS assay to identify small molecule agonists of the TGF-beta/Smad signaling pathway - cell viability counter screen (AID 1346829). Further: nearly all actives have a fitted effect of over 45% in size. On activity change, negative = cytotoxicity: top concentration of the series differs between compounds. Particulars: SBE-bla HEK293T viability, CellTiter-Glo luminescence, 5 h; series mostly up to 76.8 µM; activity change, negative = cytotoxicity: at the top concentration. The source says: National Center for Advancing Translational Sciences [NCATS]
NIH Chemical Genomics Center [NCGC]
U.S. Environmental Protection Agency [EPA]
National Institutes of Environmental Health Sciences [NIEHS]
National Toxicology Program [NTP]
U.S. Food and Drug Administration [FDA]
Transforming growth factor beta (TGF-beta) superfamily consists of a large number of structurally related dimeric proteins that act as hormones or local mediators in regulating a wide range of biological functions. This superfamily includes TGF-betas themselves, the bone morphogenetic proteins (BMPs) and the activins. These ligands induce oligomerization of serine/threonine receptor kinases and phosphorylate the cytoplasmic signaling molecules of Smad protein family. CellSensor SBE-bla HEK 293T cell line (Life Technologies, Carlsbad, CA), responsive to TGF-beta was used to screen Tox21 10K compound library for identification of agonists/antagonists of the Smad signaling pathway. This cell line contains a beta-lactamase reporter gene under control of the Smad binding element (SBE) stably integrated into HEK 293T cells. Also cytotoxicity of the compounds was tested in parallel by measuring the cell viability using CellTiter-Glo assay system in the same wells.
Tox21 Assay Protocol Summary:
SBE-bla HEK 293T cells were dispensed at 4,000/well in 6 uL of assay medium into black wall/clear-bottom 1536-well plates using a Multidrop Combi (ThermoFisher Scientific, Waltham, MA) dispenser. After the assay plates were incubated at 37 C and 5% CO2 for an overnight, 23 nL of compounds dissolved in DMSO, positive controls or DMSO only was transferred to the assay plate by a Pintool station (Kalypsys, San Diego, CA). The assay plates were incubated at 37 C and 5% CO2 for 5 hr. One uL of LiveBLAzer B/G FRET substrate (Life Technologies) was added using a Flying Reagent Dispenser (FRD, Aurora Discovery, San Diego, CA) and the plates were incubated at room temperature for 2 hr. Fluorescence intensity (405 nm excitation, 460 nm and 530 nm emissions) was measured using an Envision plate reader (PerkinElmer, Shelton, CT). For cytotoxicity read, 4 uL of CellTiter-Glo reagent (Promega Corporation, Madison, WI) was added to each well of the assay plates using FRD. After 30min incubation at room temperature, the luminescence intensity was measured using ViewLux plate reader (PerkinElmer).
With `CCN(CC)CCc1c[nH]c2ccccc12`, the “activity change, negative = cytotoxicity” value is 10.6%.
On the same count and under the same terms, to `CC(Cl)CCl` (stereo not given) belongs 0.0185%.
Turning to `[C-]1=CC=CC1.[Cl][Zr+2][Cl].c1cc[cH-]c1`, the “activity change, negative = cytotoxicity” value is -4.18%.
As for `CNC(=O)CSP(=O)(OC)OC`, the “activity change, negative = cytotoxicity” value is 1.1%.
As for `Brc1cccc(-c2ccccc2)c1`, the “activity change, negative = cytotoxicity” value was 9.84%.
For the compound `O.O.O.O.O.O.O=S(=O)([O-])[O-].[Ni+2]`, the “activity change, negative = cytotoxicity” value is 0.904% [at 35.3 µM].
Same read-out and setting: to `c1ccc2c(c1)cc1ccc3cccc4ccc2c1c34` belongs -2.55%.
As to `BrCCCBr`, the “activity change, negative = cytotoxicity” value was 5.82%.
Regarding `CCOP(=O)(OCC)Oc1nc(Cl)c(Cl)cc1Cl`, the “activity change, negative = cytotoxicity” value was -11.3%.
As for `C=CCOC(=O)c1ccccc1N`, the “activity change, negative = cytotoxicity” value is -0.261%.
On the same count and under the same terms, to `Nc1ccc(Cl)cc1C(=O)c1ccccc1F` belongs -7.89% [at 35.3 µM]; to `O=P(Cl)(Cl)Cl`, -8.03%.
On to `O=[N+]([O-])c1cc(C(F)(F)F)c(Cl)c([N+](=O)[O-])c1Nc1ncc(C(F)(F)F)cc1Cl`, for which the Potency was 43.6 µM (active).
With `c1csc(-c2ccc(-c3cccs3)s2)c1`, the “activity change, negative = cytotoxicity” value is -3.36%.
With `[O-][Cl+3]([O-])([O-])O`, the “activity change, negative = cytotoxicity” value was 1.19%.
Take `CCCCN(CCCC)C(=S)S`: the “activity change, negative = cytotoxicity” value is -7.53%.
On the same count and under the same terms, to `CN/C(=N\[N+](=O)[O-])NCc1cnc(Cl)s1` belongs 15.8%.
On to `O=[N+]([O-])c1ccc(CCl)cc1`, for which the “activity change, negative = cytotoxicity” value was -5.35%.
Consider `C[C@]12Cc3cn[nH]c3C[C@@H]1CC[C@@H]1[C@@H]2CC[C@@]2(C)[C@H]1CC[C@]2(C)O`, for which the “activity change, negative = cytotoxicity” value was 1.15% [at 35.3 µM].
On to `c1ccc(N=NNc2ccccc2)cc1`, for which the Potency entry is “inactive”.
As to `Cc1ccccc1OP(=O)(Oc1ccccc1C)Oc1ccccc1C`, the “activity change, negative = cytotoxicity” value is 2.13%.
For `COC(=O)c1ccccc1S(=O)(=O)NC(=O)Nc1nc(C)nc(OC)n1`, the “activity change, negative = cytotoxicity” value was 23.3%.
Turning to `CNN`, the “activity change, negative = cytotoxicity” value is -5.69%.
In the case of `CC(=O)[O-].CC(=O)[O-].O.O.O.[Pb+2]`, the “activity change, negative = cytotoxicity” value was 0.845%.
For `O=S(=O)(NS(=O)(=O)C(F)(F)F)C(F)(F)F`, the “activity change, negative = cytotoxicity” value was -21.9%.
On to `COCCC#N`, for which the “activity change, negative = cytotoxicity” value was 32.8%.
As for `ClC1(Cl)C2(Cl)C3(Cl)C4(Cl)C(Cl)(Cl)C5(Cl)C3(Cl)C1(Cl)C5(Cl)C24Cl` (stereo not given), the “activity change, negative = cytotoxicity” value was 10.2%.
With `O=S1(=O)OCC2C(CO1)C1(Cl)C(Cl)=C(Cl)C2(Cl)C1(Cl)Cl` (stereo not given), the “activity change, negative = cytotoxicity” value was -19.9%.
On to `N#Cc1sc2c(=O)c3ccccc3c(=O)c=2sc1C#N`, for which the Potency is 38.9 µM (active).
As to `S=C=Nc1ccccc1`, the “activity change, negative = cytotoxicity” value was -13.2%.
`CC1(C)C(C=C(Cl)Cl)C1C(=O)OC(C#N)c1ccc(F)c(Oc2ccccc2)c1` (stereo not given): the “activity change, negative = cytotoxicity” value is -21.2%.
In the case of `COc1ccc2[nH]cc(CCN(C(C)C)C(C)C)c2c1`, the “activity change, negative = cytotoxicity” value is -3.73%.
Turning to `C#CC1(O)CCCCC1`, the “activity change, negative = cytotoxicity” value was -2.66%.
In the case of `CCC(C)Nc1c([N+](=O)[O-])cc(C(C)(C)C)cc1[N+](=O)[O-]` (stereo not given), the “activity change, negative = cytotoxicity” value was -23.8%.
Turning to `Cc1cnc2c(C(=O)O)c(Cl)ccc2c1`, the “activity change, negative = cytotoxicity” value is -17.8%.
With `Oc1cccc(Cl)c1Cl`, the “activity change, negative = cytotoxicity” value is 1.45%.
In the case of `CCOC(=O)CCN(SN(C)C(=O)Oc1cccc2c1OC(C)(C)C2)C(C)C`, the “activity change, negative = cytotoxicity” value is 0.873%.
In the case of `C[N+]1(C)[C@@H]2CC[C@H]1CC(OC(=O)C(CO)c1ccccc1)C2` (stereo not given in full), the “activity change, negative = cytotoxicity” value is 9.75% [at 35.3 µM].
On to `O=Cc1ccccc1`, for which the “activity change, negative = cytotoxicity” value is -4.98%.
For the compound `CCCCON=O`, the “activity change, negative = cytotoxicity” value is -0.0434%.

The values are drawn from PubChem BioAssay (Tox21).
